Experimental data from PubChem BioAssay (EPA / NIEHS).
Activity calls are given as the source filed them. How the source made its calls: active means hit-call score of the fitted dose curve at least 0.9, where 1 is the maximum; inactive means score below 0.9.

Tests used:
[1] = BSK_hDFCGF_SRB: Viability Assessment in the BioMAP Diversity Plus: hDFCGF Assay (AID 2283061); conditions: primary human foreskin fibroblasts;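 further: cells exposed to compound for 24 h before the read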
Outline: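 SRB-based viability read on primary human skin fibroblasts at 24 h: TCA fixation, 0.1% dye, 560 nm. Gain or loss of signal is fitted against the DMSO negative control.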

[2] = read-out: TIMP metallopeptidase inhibitor 1 (TIMP1), TIMP1 (gene 7076); experiment: BSK_hDFCGF_TIMP1: BioMAP Diversity Plus: hDFCGF Assay for TIMP metallopeptidase inhibitor 1 (TIMP1) Biomarker Activity (AID 2283062); conditions: primary human foreskin fibroblasts; actives raise or lower the signal
Outline: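 Bidirectional curve fitting against DMSO baseline yielded this endpoint, based on ELISA detection of TIMP-1 in primary human foreskin fibroblasts exposed to compound for 24 h.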

[3] = read-out: Monokine induced gamma interferon (MIG), CXCL9 (gene 4283); experiment: BSK_hDFCGF_MIG: BioMAP Diversity Plus: hDFCGF Assay for Monokine induced gamma interferon (MIG) Biomarker Activity (AID 2283063); conditions: primary human foreskin fibroblasts; actives raise or lower the signal
Outline: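 Endpoint derived by bidirectional fitting relative to DMSO; MIG quantified via ELISA in primary human foreskin fibroblasts harvested 24 h after dosing.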

[4] = read-out: Matrix Metallopeptidase 1 (MMP1), MMP1 (gene 4312); experiment: BSK_hDFCGF_MMP1: BioMAP Diversity Plus: hDFCGF Assay for Matrix Metallopeptidase 1 (MMP1) Biomarker Activity (AID 2283064); conditions: primary human foreskin fibroblasts; actives raise or lower the signal
Outline: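 Primary human foreskin fibroblasts in the hDFCGF system were dosed with test chemical, and MMP1 was measured by ELISA 24 h later. Values come from bidirectional curve fitting against the DMSO baseline.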

[5] = read-out: Vascular cell adhesion molecule 1 (VCAM1), VCAM1 (gene 7412); experiment: BSK_hDFCGF_VCAM1: BioMAP Diversity Plus: hDFCGF Assay for Vascular cell adhesion molecule 1 (VCAM1) Biomarker Activity (AID 2283065); conditions: primary human foreskin fibroblasts; actives raise or lower the signal;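 on AC50: VCAM-1 protein level quantified by ELISA after 24 h chemical exposure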
Outline: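 Measured after 24 h chemical treatment of primary human skin fibroblasts, VCAM-1 was detected by ELISA and concentration-response analysed in both directions versus DMSO vehicle.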

[6] = read-out: Plasminogen activator inhibitor-1 (PAI1), SERPINE1 (gene 5054); experiment: BSK_hDFCGF_PAI1: BioMAP Diversity Plus: hDFCGF Assay for Plasminogen activator inhibitor-1 (PAI1) Biomarker Activity (AID 2283066); conditions: primary human foreskin fibroblasts; actives raise or lower the signal
Outline: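 Primary dermal fibroblasts (human foreskin), hDFCGF system; compound 24 h; PAI-1 by ELISA; bidirectional fit vs DMSO control.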

[7] = read-out: Intercellular Adhesion Molecule 1 (ICAM1), ICAM1 (gene 3383); experiment: BSK_KF3CT_ICAM1: BioMAP Diversity Plus: KF3CT Assay for Intercellular Adhesion Molecule 1 (ICAM1) Biomarker Activity (AID 2283067); conditions: primary human keratinocytes with fibroblasts; actives raise or lower the signal
Outline: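 Bidirectional curve fitting against a DMSO baseline was applied to ICAM-1 ELISA signal from primary human skin co-cultures harvested 24 h after treatment, with SRB staining of parallel wells for overt cytotoxicity.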

[8] = read-out: Interferon-gamma inducible Protein 10 (IP10), CXCL10 (gene 3627); experiment: BSK_KF3CT_IP10: BioMAP Diversity Plus: KF3CT Assay for Interferon-gamma inducible Protein 10 (IP10) Biomarker Activity (AID 2283068); conditions: primary human keratinocytes with fibroblasts; actives raise or lower the signal
Outline: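 ELISA read-out of IP-10 after 24 h chemical dosing of human skin primary co-culture (keratinocytes, foreskin fibroblasts). Gain or loss of signal relative to DMSO, bidirectional curve fit.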

[9] = BSK_KF3CT_SRB: Viability Assessment in the BioMAP Diversity Plus: KF3CT Assay (AID 2283069); conditions: primary human keratinocytes with fibroblasts;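 further: total protein by sulforhodamine B staining as a cytotoxicity measure; read 24 h after compound addition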
Outline: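 Human primary keratinocyte plus foreskin fibroblast co-culture exposed to chemicals for 24 h. Total protein measured by 0.1% sulforhodamine B staining after 10% TCA fixation, read at 560 nm; bidirectional fitting versus DMSO baseline.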

[10] = read-out: Interleukin-1 alpha (IL1a), IL1A (gene 3552); experiment: BSK_KF3CT_IL1a: BioMAP Diversity Plus: KF3CT Assay for Interleukin-1 alpha (IL1a) Biomarker Activity (AID 2283070); conditions: primary human keratinocytes with fibroblasts; actives raise or lower the signal
Outline: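 Human keratinocyte plus foreskin fibroblast primary co-culture, sampled 24 h after chemical dosing. IL-1a measured by ELISA; responses fitted bidirectionally against DMSO baseline (negative control), so gain or loss of signal both count.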

[11] = read-out: TIMP metallopeptidase inhibitor 2 (TIMP2), TIMP2 (gene 7077); experiment: BSK_KF3CT_TIMP2: BioMAP Diversity Plus: KF3CT Assay for TIMP metallopeptidase inhibitor 2 (TIMP2) Biomarker Activity (AID 2283071); conditions: primary human keratinocytes with fibroblasts; actives raise or lower the signal
Outline: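 Cells: human keratinocytes co-cultured with foreskin fibroblasts. Treat with chemical, 24 h. Measure TIMP-2 by ELISA; fit curves bidirectionally vs DMSO baseline.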

[12] = read-out: Transforming growth factor beta 1 (TGFb1), TGFB1 (gene 7040); experiment: BSK_KF3CT_TGFb1: BioMAP Diversity Plus: KF3CT Assay for Transforming growth factor beta 1 (TGFb1) Biomarker Activity (AID 2283072); conditions: primary human keratinocytes with fibroblasts; actives raise or lower the signal
Outline: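 Primary human skin cells (keratinocytes, foreskin fibroblasts) were co-cultured, exposed to test chemical and sampled at 24 h. TGF-b1 levels were measured by ELISA and fitted bidirectionally relative to DMSO.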

[13] = read-out: C-C motif chemokine 2 (Homo sapiens) (UniProt P13500); experiment: BSK_KF3CT_MCP1: BioMAP Diversity Plus: KF3CT Assay for Monocyte Chemoattractant Protein 1 (MCP1/CCL2) Biomarker Activity (AID 2283073); conditions: primary human keratinocytes with fibroblasts; actives raise or lower the signal
Outline: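 Biomarker MCP-1 is measured by ELISA in primary human keratinocytes co-cultured with foreskin fibroblasts, 24 h after chemical treatment; DMSO serves as the negative control and activity baseline.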

[14] = read-out: Matrix Metallopeptidase 9 (MMP9), MMP9 (gene 4318); experiment: BSK_KF3CT_MMP9: BioMAP Diversity Plus: KF3CT Assay for Matrix Metallopeptidase 9 (MMP9) Biomarker Activity (AID 2283074); conditions: primary human keratinocytes with fibroblasts; actives raise or lower the signal;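 on AC50: MMP9 protein level quantified by ELISA in the co-culture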
Outline: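 Keratinocyte plus foreskin fibroblast human primary skin co-culture was dosed with chemical and MMP-9 was quantified by ELISA 24 h later. Bidirectional curve fitting used DMSO as negative control and activity baseline.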

[15] = read-out: urokinase plasminogen activator (uPA), PLAU (gene 5328); experiment: BSK_KF3CT_uPA: BioMAP Diversity Plus: KF3CT Assay for urokinase plasminogen activator (uPA) Biomarker Activity (AID 2283075); conditions: primary human keratinocytes with fibroblasts; actives raise or lower the signal
Outline: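 Human keratinocyte plus foreskin fibroblast primary co-culture exposed to chemical for 24 h. uPA levels were quantified by ELISA, and activity was fitted bidirectionally against a DMSO negative-control baseline.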

[16] = read-out: CD40, CD40 (gene 958); experiment: BSK_LPS_CD40: BioMAP Diversity Plus: LPS Assay for CD40 Biomarker Activity (AID 2283076); conditions: primary human HUVEC with PBMC; actives raise or lower the signal
Outline: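 Using a multiplexed primary human co-culture (umbilical vein endothelium plus PBMC), CD40 was read by ELISA 24 h after dosing, with cytotoxicity tracked by sulforhodamine B staining of parallel cultures and activity fitted bidirectionally versus DMSO.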

[17] = read-out: E-selectin (Homo sapiens) (UniProt P16581); experiment: BSK_LPS_Eselectin: BioMAP Diversity Plus: LPS Assay for Eselectin Biomarker Activity (AID 2283077); conditions: primary human HUVEC with PBMC; actives raise or lower the signal
Outline: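 Dose chemical onto LPS-driven HUVEC/PBMC co-culture; after 24 h, run ELISA for E-selectin; fit up- and down-going responses relative to DMSO control.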

[18] = read-out: Interleukin-8 (IL8), CXCL8 (gene 3576); experiment: BSK_LPS_IL8: BioMAP Diversity Plus: LPS Assay for Interleukin-8 (IL8) Biomarker Activity (AID 2283078); conditions: primary human HUVEC with PBMC; actives raise or lower the signal
Outline: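 In this LPS system, chemical-treated human umbilical vein endothelium/PBMC co-cultures were harvested at 24 h for IL-8 ELISA.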

[19] = BSK_LPS_SRB: Viability Assessment in the BioMAP Diversity Plus: LPS Assay (AID 2283079); conditions: primary human HUVEC with PBMC;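 further: total protein by sulforhodamine B absorbance as a cytotoxicity measure; measured one day after compound addition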
Outline: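 Cytotoxicity endpoint in human endothelial–PBMC co-culture: 24 h exposure, then SRB (0.1%) staining, 560 nm read.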

[20] = read-out: Interleukin-1 alpha (IL1a), IL1A (gene 3552); experiment: BSK_LPS_IL1a: BioMAP Diversity Plus: LPS Assay for Interleukin-1 alpha (IL1a) Biomarker Activity (AID 2283080); conditions: primary human HUVEC with PBMC; actives raise or lower the signal
Outline: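 Primary human HUVEC and PBMC co-culture stimulated with LPS is dosed and harvested at 24 h. Both increases and decreases in ELISA-measured IL-1a are scored relative to DMSO.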

Chain of E-selectin (Homo sapiens) (P16581 whole entry, looked up): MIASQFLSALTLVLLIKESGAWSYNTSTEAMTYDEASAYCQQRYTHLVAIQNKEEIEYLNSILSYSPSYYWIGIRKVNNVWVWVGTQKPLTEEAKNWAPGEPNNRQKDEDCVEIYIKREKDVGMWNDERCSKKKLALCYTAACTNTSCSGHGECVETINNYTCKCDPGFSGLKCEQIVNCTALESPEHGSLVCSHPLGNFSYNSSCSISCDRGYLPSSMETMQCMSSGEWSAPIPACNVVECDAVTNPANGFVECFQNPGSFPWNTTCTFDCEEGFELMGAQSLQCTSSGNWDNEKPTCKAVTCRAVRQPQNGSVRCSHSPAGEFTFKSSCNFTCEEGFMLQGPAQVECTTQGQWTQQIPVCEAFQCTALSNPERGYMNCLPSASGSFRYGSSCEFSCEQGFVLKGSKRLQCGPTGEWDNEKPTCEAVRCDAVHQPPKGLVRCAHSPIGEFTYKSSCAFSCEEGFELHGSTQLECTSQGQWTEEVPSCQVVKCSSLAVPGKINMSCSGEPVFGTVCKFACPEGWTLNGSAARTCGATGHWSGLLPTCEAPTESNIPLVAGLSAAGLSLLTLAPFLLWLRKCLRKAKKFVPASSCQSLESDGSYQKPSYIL

For `CCCCCCCCCC`, the outcome [1] was “inactive”, the outcome [2] was “inactive” and the outcome [3] was “inactive”. For the same compound, the outcome [4] was “inactive”, the outcome [5] was “inactive” and the outcome [6] was “inactive”. For the same compound, the outcome [7] was “inactive”, the outcome [8] was “inactive” and the outcome [9] was “inactive”. For the same compound, the outcome [10] was “inactive”, the outcome [11] was “inactive” and the outcome [12] was “inactive”. The outcome [13] was “inactive”, the outcome [14] was “inactive” and the outcome [15] was “inactive”. For the same compound, the outcome [16] was “inactive”, the outcome [17] was “inactive” and the outcome [18] was “inactive”. For the same compound, the outcome [19] was “inactive” and the outcome [20] was “inactive”.
For `CC(C)c1nnc2ccc(-c3ocnc3-c3cc(F)ccc3F)cn12`, the outcome [1] was “inactive”, the outcome [2] was “inactive” and the outcome [3] was “inactive”. The AC50 [5] was 0.148 µM (active), the outcome [6] was “inactive” and the outcome [7] was “inactive”. For the same compound, the outcome [8] was “inactive”, the outcome [9] was “inactive” and the outcome [10] was “inactive”. For the same compound, the outcome [11] was “inactive”, the outcome [12] was “inactive” and the outcome [13] was “inactive”. The outcome [14] was “inactive”, the outcome [15] was “inactive” and the outcome [16] was “inactive”. The AC50 [17] was 0.248 µM (active), the AC50 [18] was 0.148 µM (active) and the outcome [19] was “inactive”. The AC50 [20] was 0.148 µM (active).
For `COS(C)(=O)=O`, the outcome [1] was “inactive”, the outcome [2] was “inactive” and the outcome [3] was “inactive”. For the same compound, the outcome [5] was “inactive”, the outcome [6] was “inactive” and the outcome [7] was “inactive”. The outcome [8] was “inactive”, the outcome [9] was “inactive” and the outcome [10] was “inactive”. The outcome [11] was “inactive”, the outcome [12] was “inactive” and the outcome [13] was “inactive”. For the same compound, the outcome [14] was “inactive”, the outcome [15] was “inactive” and the outcome [16] was “inactive”. For the same compound, the outcome [17] was “inactive”, the outcome [18] was “inactive” and the outcome [19] was “inactive”. For the same compound, the outcome [20] was “inactive”.
For `OCCNCCO`, the outcome [1] was “inactive”, the outcome [2] was “inactive” and the outcome [3] was “inactive”. The outcome [5] was “inactive”, the outcome [6] was “inactive” and the outcome [7] was “inactive”. The outcome [8] was “inactive”, the outcome [9] was “inactive” and the outcome [10] was “inactive”. The outcome [11] was “inactive”, the outcome [12] was “inactive” and the outcome [13] was “inactive”. For the same compound, the outcome [14] was “inactive”, the outcome [15] was “inactive” and the outcome [16] was “inactive”. For the same compound, the outcome [17] was “inactive”, the outcome [18] was “inactive” and the outcome [19] was “inactive”. The outcome [20] was “inactive”.
For `O=C(Cl)C(F)(F)C(F)(F)C(F)(F)C(=O)Cl`, the outcome [1] was “inactive”, the outcome [2] was “inactive” and the outcome [3] was “inactive”. The outcome [5] was “inactive”, the outcome [6] was “inactive” and the outcome [7] was “inactive”. The outcome [8] was “inactive”, the outcome [9] was “inactive” and the outcome [10] was “inactive”. The outcome [11] was “inactive”, the outcome [13] was “inactive” and the outcome [14] was “inactive”. The outcome [15] was “inactive”, the outcome [16] was “inactive” and the outcome [17] was “inactive”. For the same compound, the outcome [18] was “inactive”, the outcome [19] was “inactive” and the outcome [20] was “inactive”.
In the case of `OC(Cn1cncn1)(Cn1cncn1)c1ccc(F)cc1F`, the outcome [1] was “inactive”, the outcome [2] was “inactive” and the outcome [3] was “inactive”. For the same compound, the outcome [5] was “inactive”, the outcome [6] was “inactive” and the outcome [7] was “inactive”. The outcome [8] was “inactive”, the outcome [9] was “inactive” and the outcome [10] was “inactive”. The outcome [11] was “inactive”, the outcome [12] was “inactive” and the outcome [13] was “inactive”. For the same compound, the outcome [14] was “inactive”, the outcome [15] was “inactive” and the outcome [16] was “inactive”. The outcome [17] was “inactive”, the outcome [18] was “inactive” and the outcome [19] was “inactive”. The outcome [20] was “inactive”.
For `CCN(CC)C(=S)SSC(=S)N(CC)CC`, the AC50 [1] was 4.75 µM (active), the AC50 [2] was 2.03 µM (active) and the AC50 [4] was 3.27 µM (active). The AC50 [5] was 1.56 µM (active), the AC50 [6] was 3.95 µM (active) and the AC50 [7] was 13.5 µM (active). The AC50 [8] was 9.46 µM (active), the AC50 [9] was 9.96 µM (active) and the AC50 [10] was 13.4 µM (active). For the same compound, the AC50 [11] was 12.4 µM (active), the AC50 [13] was 10.5 µM (active) and the AC50 [14] was 14.2 µM (active). For the same compound, the AC50 [15] was 14.8 µM (active), the AC50 [16] was 30.4 µM (active) and the AC50 [17] was 34.8 µM (active). The AC50 [18] was 29.7 µM (active) and the AC50 [19] was 31.1 µM (active).
